This is an account of results in PubChem BioAssay (NCI).

SMILES strings stand for the structures. About 83,000 compounds went through this panel and 20% of them were active in at least one assay; those are over-represented in the sample as a whole.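 Results are percent growth after 48 hours of single-concentration exposure. 100 means growth as in untreated cells, lower positive values show inhibition; negative values down to -100 show cell death.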 Unmarked numbers belong to inactive results. Calls of active or inactive are those of the source. The calls were made as follows: active = growth percent below 10; inactive = the rest.

Test systems include T-47D breast; BT-549 breast; MDA-MB-435 melanoma; SW-620 colon; MCF7 breast; HCT-116 colon; HCC-2998 colon; KM12 colon.
What all share (assay): NCI-60 one-dose screen, 48 h (100 = growth as untreated, 0 = no growth, -100 = all killed)
Settings in all cases: 10 µM unless noted

`CN(C)c1ccc(C(=NO)c2ccc(N(C)C)cc2)cc1`: the growth was 45.8% in the assay on T-47D breast; 53.4% in the assay on BT-549 breast; -43.2% (active) with MDA-MB-435 melanoma; 13.4% in the assay on SW-620 colon; 32.6% in the assay on MCF7 breast; 18.5% with HCT-116 colon. The growth was 58.6% in the assay on HCC-2998 colon and 13.6% in the assay on KM12 colon.
As to `CN1CCN(c2ccc(NC(=O)c3cncnc3Nc3ccc4c(ccn4Cc4cccc(F)c4)c3)cc2)CC1`, the growth in the assay with T-47D breast is 48.8%; in the assay with BT-549 breast it was 85.6%; in the assay on MDA-MB-435 melanoma, -79.7% (active); with SW-620 colon, 5.18% (active); with MCF7 breast, 12.8%; in the assay on HCT-116 colon, 13.1%. Further, the figures for the growth with HCC-2998 colon and with KM12 colon were 61.6% and 46.7%, respectively.
For `O=C(CCC(=O)c1nc2ncccc2[nH]1)NN1C(=O)CSC1c1ccc(Cl)cc1` (stereo not given), the growth with T-47D breast is 90.7%; with BT-549 breast, 120%; with MDA-MB-435 melanoma, 99.7%; with SW-620 colon it was 81.4%; with MCF7 breast, 87%; in the assay with HCT-116 colon, 86%. Also, the growth is 112% in the assay on HCC-2998 colon and 94.7% with KM12 colon.
Take `COc1cc(Nc2ncccc2NC(=O)c2cn(Cc3cccc(Oc4ccccc4)c3)nn2)cc(OC)c1`: the growth in the assay on T-47D breast was 65%; in the assay on BT-549 breast, 85.5%; in the assay with MDA-MB-435 melanoma it was -6.08% (active); in the assay with SW-620 colon, 86.1%; in the assay with MCF7 breast, 49.3%; with HCT-116 colon it was 91.1%. The figures for the growth with HCC-2998 colon and in the assay on KM12 colon were 71.6% and 62.2%, respectively.
In the case of `Nc1nc(C(=O)N/N=C/c2ccc(N3CCOCC3)cc2)nn1-c1ccc(S(N)(=O)=O)cc1`, the growth in the assay with T-47D breast is 108%; in the assay on BT-549 breast, 116%; in the assay on MDA-MB-435 melanoma, 104%; with SW-620 colon it was 99.9%; in the assay on MCF7 breast, 103%; in the assay with HCT-116 colon, 101%. Besides, the growth in the assay on HCC-2998 colon was 104%; in the assay with KM12 colon, 103%.
Regarding `O=C(Nc1ccc(F)cc1)Nc1ccccc1CNc1nc(Nc2ccc(OCCN3CCCC3)cc2)ncc1Cl`, the growth in the assay with T-47D breast is 100%; in the assay on BT-549 breast, 84.9%; in the assay with MDA-MB-435 melanoma, 16.3%; with SW-620 colon, 27.8%; in the assay with MCF7 breast, 32.5%; in the assay on HCT-116 colon, 21.8%. Besides, the growth in the assay on HCC-2998 colon is 48.6%; with KM12 colon, 49.6%.
As for `COc1cccc(/C=C2\COc3ccc(O)cc3C2=O)c1`, the growth with T-47D breast is 47.5%; in the assay on BT-549 breast it was 78%; in the assay with MDA-MB-435 melanoma, 52.8%; in the assay on SW-620 colon, 18.1%; in the assay on MCF7 breast it was 4.96% (active); in the assay with HCT-116 colon, 32.8%. Also, the figures for the growth in the assay with HCC-2998 colon and with KM12 colon were 115% and 43.7%, respectively.
Take `Cn1cc(-c2csc(-c3cn(C)c4ccc(Br)cc34)n2)c2cnccc21`: the growth is -47.3% (active) in the assay on T-47D breast; 86.2% with BT-549 breast; -87.6% (active) in the assay on MDA-MB-435 melanoma; -70% (active) with SW-620 colon; -74.7% (active) in the assay on MCF7 breast; -89.8% (active) with HCT-116 colon. Moreover, the growth in the assay on HCC-2998 colon was -84.3% (active); in the assay on KM12 colon, -87.4% (active).
Consider `S=c1ssnc1-c1cccs1`, for which the growth in the assay on T-47D breast is 92.6%; in the assay on BT-549 breast, 116%; in the assay with MDA-MB-435 melanoma, 83.9%; with SW-620 colon, 83.7%; with MCF7 breast it was 91.6%; in the assay on HCT-116 colon, 89.4%. Moreover, the growth with HCC-2998 colon was 98.4%; with KM12 colon, 92.1%.
`C=CC1(C)C(O[Si](C)(C)C(C)(C)C)CC2C3OC(=O)NC31c1cccc3c1[C@H](C(=O)N3C)C2(C)C` (stereo not given in full): the growth in the assay on T-47D breast is 23.8%; in the assay on BT-549 breast it was 53.8%; with MDA-MB-435 melanoma, 56.2%; in the assay on SW-620 colon, 64.6%; in the assay on MCF7 breast, 27.7%; with HCT-116 colon, 38.6%. Also, the growth in the assay on HCC-2998 colon is 69.1%; with KM12 colon, 50.5%.
As to `CCOC(=O)c1c2c(n3c1NCC3)-c1ccccc1C2=O`, the growth in the assay with T-47D breast is 97.7%; in the assay on BT-549 breast it was 86.9%; with MDA-MB-435 melanoma it was 90.8%; in the assay with SW-620 colon it was 91.8%; with MCF7 breast it was 90.6%; with HCT-116 colon, 103%. Moreover, the growth in the assay on HCC-2998 colon is 91.4%; with KM12 colon, 103%.
On to `O=C(/C=C\c1ccco1)/C=C/c1ccco1`, for which the growth in the assay with T-47D breast is 112%; in the assay with BT-549 breast, 101%; in the assay on MDA-MB-435 melanoma it was 98.3%; with SW-620 colon, 103%; in the assay on MCF7 breast it was 101%; in the assay on HCT-116 colon it was 105%. Also, the growth in the assay on HCC-2998 colon is 101%; in the assay with KM12 colon, 106%.
Turning to `N#Cc1c(NC(=O)c2cccs2)[n+]([O-])c2ccc(Cl)cc2[n+]1[O-]`, the growth in the assay on T-47D breast is 91.4%; with BT-549 breast it was 113%; with MDA-MB-435 melanoma, 89.2%; in the assay on SW-620 colon, 85.3%; in the assay on MCF7 breast, 101%; with HCT-116 colon it was 79.8%. Besides, the values for the growth in the assay on HCC-2998 colon and in the assay with KM12 colon were 111% and 98.6%, respectively.
As to `Cc1ccc2[nH]c(-c3ccc(S(C)(=O)=O)cc3)c(/C=N/N=C(N)N)c2c1`, the growth in the assay on T-47D breast is 67.8%; in the assay on BT-549 breast it was 76.9%; with MDA-MB-435 melanoma, -21.9% (active); with SW-620 colon, 36.4%; in the assay with MCF7 breast it was 64.6%; in the assay on HCT-116 colon, 24.4%. For the same molecule, the growth was 74% in the assay with HCC-2998 colon and 46.1% in the assay on KM12 colon.
With `Fc1ccc2c(c1)c(-c1nc(-c3c[nH]c4ncccc34)cs1)cn2CCCN1CCOCC1`, the growth in the assay with T-47D breast is 38.1%; in the assay on BT-549 breast it was 69.5%; with MDA-MB-435 melanoma, -17.1% (active); with SW-620 colon it was 24.9%; with MCF7 breast it was 22%; in the assay on HCT-116 colon it was 40.4%. Besides, the results for the growth with HCC-2998 colon and with KM12 colon were 74.3% and 22.5%, respectively.
